Compounds with a hit are over-represented: about 12% of the library has one in this group of screens.
G9a block = qHTS Assay for Inhibitors of Histone Lysine Methyltransferase G9a; G9a H3K9 monomethylation, AlphaScreen, 2 h; Potency, µM (titrated, usually from 102 µM), without a hit: at the top dose activity, negative = inhibition, usual class: inhibitors; 350,000 compounds, 8.8% hits; Histone-lysine N-methyltransferase EHMT2 (Homo sapiens), Q96KQ7; further: on the % scale 0 is the no-effect control and ±100 the full control effect; nearly all actives have a fitted effect of over 75% in size
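Readings reflect AlphaScreen signal from monomethyl-H3K9 antibody detection. HMT at 20 nM; substrate b-H3K9 500 nM; cofactor SAM 20 uM; 2 h RT reaction; compounds tested as titrations in qHTS with 15 min preincubation.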
HP1b chromo inh = HTS for Inhibitors of HP1-beta Chromodomain Interactions with Methylated Histone Tails. AID 540317, 2011. 390,000 compounds, 0.56% hits. Chromobox protein homolog 1 (Homo sapiens), P83916. Potency, µM (titrated, usually from 114 µM), without a hit: at the highest dose activity change, negative = inhibition, hits mostly inhibitors. AlphaScreen HP1-beta / biotin-H3K9me3 peptide binding; further: nearly all actives have a fitted effect of over 70% in size
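HP1-beta protein (50 nM final) preincubated 30 min at room temperature with biotinylated H3(1-18)K9me3 peptide (50 nM) in PBS pH 7.4, 0.01% Tween-20, then compound added for 30 min. AlphaScreen streptavidin donor/nickel chelate acceptor beads (10 ug/mL final), 30 min dark, luminescence read.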
JMJD2A Tudor inh = qHTS Assay for Inhibitors of JMJD2A-Tudor Domain; Lysine-specific demethylase 4A (Homo sapiens), O75164; AlphaScreen JMJD2A-Tudor / H3K4me3 peptide binding; Potency, µM (top dose mostly 114 µM), without a hit: top-dose activity change, negative = inhibition, hits mostly inhibitors; 390,000 compounds, 4.4% hits; AID 504339, 2011; further: on the % scale 0 is the no-effect control and ±100 the full control effect; nearly all actives have a fitted effect of over 50% in size
Sfp PPTase inh = qHTS Assay for Inhibitors of Bacillus subtilis Sfp phosphopantetheinyl transferase (PPTase). 310,000 compounds, 3.5% hits. 4'-phosphopantetheinyl transferase ffp (Bacillus subtilis), Q9F4F7. Potency, µM, inactives show largest response in the series, negative = inhibition, most hits filed as inhibitors. Biochemical Sfp PPTase activity, qHTS;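 further: the enzyme is Sfp with the accession as filed and its product quenches rhodamine fluorescence; 0% = enzyme reaction without inhibitor and -100% = no enzyme wells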
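Buffer: 50 mM Hepes-Na pH 7.6, 10 mM MgCl2, 0.01% Nonidet P-40, 0.01% BSA. Enzyme 15 nM, pre-exposed to compound 15 min; substrates then added and fluorescence change tracked over 30 min.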
BAZ2B block = qHTS Assay for Inhibitors of BAZ2B; Bromodomain adjacent to zinc finger domain protein 2B (Homo sapiens), Q9UIF8; AlphaScreen BAZ2B-H3K14Ac peptide displacement; Potency, µM (titrated, usually from 114 µM), without a hit: at the highest dose activity change, negative = inhibition, actives largely listed as inhibitors; 360,000 compounds, 4.4% hits; AID 504333, 2011; further: on the % scale 0 is the no-effect control and ±100 the full control effect; nearly all actives have a fitted effect of over 60% in size
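AlphaScreen displacement of biotin-H3(5-23)K14Ac peptide (50 nM final) from BAZ2B (50 nM final) in PBS pH 7.4, 0.01% Tween-20; complex preformed 30 min RT, then compounds (top 110 uM) 30 min RT, beads 20 min dark.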
L3MBTL1 inh = qHTS Assay for the Inhibitors of L3MBTL1. AlphaScreen L3MBTL1–H3K9me1 peptide binding. Potency, µM (series often up to 57.1 µM), for the others: at the highest dose activity, negative = inhibition, actives largely listed as inhibitors. 230,000 compounds, 0.66% hits; further: on the % scale 0 is the no-effect control and ±100 the full control effect; nearly all actives have a fitted effect of over 60% in size
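AlphaScreen proximity signal between nickel-chelate acceptor and streptavidin donor beads (final 10 ug/mL) reports binding of 50 nM L3MBTL1 to 75 nM biotin-H3 K9me1 peptide; complex incubated with compounds 30 min at room temperature; cefsulodin titration as control.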
An asterisk follows results filed as active; u = inconclusive; x = no result given; [ ] = dose if it differs, or a comment. The call rests on the fitted dose curve; in most records, active means well fitted curve in the direction sought with a large enough effect; inconclusive means small, poorly fitted or top-dose-only effect, or another doubt; inactive means no such curve, though single readings can be large; an effect the other way counts as inactive or inconclusive. Potency means the concentration at half of the fitted maximal effect.

SMILES	G9a block	HP1b chromo inh	JMJD2A Tudor inh	Sfp PPTase inh	BAZ2B block	L3MBTL1 inh
CCCc1cc(=O)oc2c3c(ccc12)OCN(Cc1ccc(OC)cc1)C3	-7%[59 µM]	10%	-25%	x	0%	x
CC(C)CN(C(=O)COC(=O)c1ccccn1)c1c(N)n(Cc2ccccc2)c(=O)[nH]c1=O	45µM*	-13%	6.3µM*	x	u	-3%
COc1ccc(S(=O)(=O)N2CCN(CC(=O)Nc3c(C)n[nH]c3C)CC2)cc1OC	x	u	0.89µM*	x	x	0%
Cc1ccc(-c2noc(CN(C)C(=O)c3ccc(Br)o3)n2)cc1	50µM*	u	-3%	x	u	-2%
CCOc1ccc(S(=O)(=O)N2CCCCC2)cc1NC(=O)Cc1cccs1	16µM*	10%	-17%	x	2%	-8%
CCc1ccc(CNC(=O)c2ccc3c(c2)nc2n3CCOC2)cc1	0%[59 µM]	21%[57 µM]	-12%	x	5%	x
COc1ccc(-n2c(CN3CCN(c4ccccc4OC)CC3)nc3ccc([N+](=O)[O-])cc3c2=O)c(OC)c1	45µM*	5%	u	-12%	u	x
c1ccc(CSc2nnc(-c3ccccc3)c(-c3ccccc3)n2)cc1	x	50%	2%	x	x	x
CC(=O)Nc1ccc(NC(=O)c2nc(S(=O)(=O)Cc3ccc(F)cc3)ncc2Cl)cc1	u	40%	-11%	x	1%	x
O=C(CCC(=O)N/N=C/c1cc(Cl)cc(Cl)c1O)NCc1ccccc1	x	-2%	28µM*	23%	5%	6%
CCN(C(=O)Cn1nc(Cc2ccncc2)c2ccccc2c1=O)c1cccc(Cl)c1	-6%[59 µM]	23%	-25%	x	-15%	x
Cc1cc2n(n1)CCC(=O)N2Cc1ccc(C(=O)Nc2ccc(F)cc2F)cc1	-29%[59 µM]	3%	-19%	x	-6%	x
CC1CCC(O)C/C1=C\C=C1/CCCC2(C)C1CCC2C(C)/C=C/C(C)C(C)C (stereo unspecified)	4%[12.7 µM]	x	x	18%	x	x
Cc1cccc(-c2nc(S(=O)(=O)c3ccccc3)c(N3CCN(c4ccccc4)CC3)o2)c1	u	2%	-19%	x	-22%	x
CN(C)CC/C=C1/c2cc(F)ccc2Sc2ccc(Cl)cc21	x	-13%	u	x	x	x
CCc1ccccc1Nc1nn2c(=O)c3ccc(C(=O)NCc4cccs4)cc3nc2s1	-35%[12.7 µM]	12%	-19%	x	u	-1%
Cc1ccc(S(=O)(=O)c2nc(-c3cccs3)oc2SCC(=O)Nc2cc(C)cc(C)c2)cc1	u	8%	-24%	x	-15%	x
O=C(CSc1nc2ccc([N+](=O)[O-])cc2[nH]1)NC1CCCCCC1	45µM*	-2%	-31%	23%	2%	4%
COc1ccc(-c2ccc3c(c2)S(=O)(=O)c2cccc(C(=O)NC4CCCC4)c2C3=O)cc1OC	-3%[0.501 µM]	41%	-6%	x	6%	0%
CCCCN(C)C(=O)C1CCN(CCCc2ccccc2)CC1	u	u	8.9µM*	8%	56µM*	x
Cc1csc(NC(=O)NCC2CCCC(CNC(=O)Nc3nc(C)cs3)C2)n1 (stereo unspecified)	14µM*	1%	-29%	-9%	-30%	x
COc1ccc(-c2cnc(C)o2)cc1S(=O)(=O)Nc1ccc(C)c(F)c1	-6%[59 µM]	-9%	-33%	x	u	x
O=C(Nc1ccc(N2CCC(c3ccccc3)C2)c(C(=O)O)c1)c1ccc(Cl)cc1 (stereo unspecified)	10µM*	16%	u	x	-34%	x
COc1cc(C(=O)NCCCc2nc3ccccc3n2CC(C)C)cc(OC)c1OC	9%[59 µM]	10%	-14%	x	2%	x
CCCCn1c(=O)[nH]c(=O)c2c1nc(-c1ccc(C(F)(F)F)cc1)n2C	8%	24%	-2%	13%	-3%	28%
SMILES	G9a block	HP1b chromo inh	JMJD2A Tudor inh	Sfp PPTase inh	BAZ2B block	L3MBTL1 inh
FC(F)(F)c1cccc(N2CCN(Cc3cccnc3)CC2)c1	14µM*	u	1.3µM*	-28%	-34%	-6%
CCOC(=O)N1CCN(C(=O)CNC2CCCCCCC2)CC1	32µM*	29%	32µM*	-22%	50µM*	10%
CCOc1ccc(C(=O)CCNC(Cc2cnc[nH]2)C(=O)O)cc1 (stereo unspecified)	u	19%	u	u	18µM*	-17%
O=C(O)CCCN(Cc1cccc(Br)c1)S(=O)(=O)c1ccc(Br)cc1	19%	23%	-7%	79µM*	3%	x
COc1ccc(CCNC(=O)c2ccc(-n3c(C)cc4c3CCC(C)C4)cc2)cc1OC (stereo unspecified)	-33%[59 µM]	-10%	-27%	x	-21%	x
C=CCNC(=O)c1ccccc1NC(=O)C1CCN(S(=O)(=O)c2ccc(SC)cc2)CC1	10%	-3%	-7%	-7%	50µM*	x
COc1ccc(NC2(c3ccc(Cl)cc3)C(=O)c3ccccc3C2=O)cc1	28µM*	14µM*	56µM*	17%	14µM*	-29%
Fc1ccc(-c2csc3ncnc(Nc4ccc(N5CCOCC5)cc4)c23)cc1	32%[0.501 µM]	-24%	u	0%	40µM*	-24%
Cc1cc(/C=C2\C(=N)N3N=C(S(C)(=O)=O)SC3=NC2=O)c(C)n1Cc1ccccc1	45µM*	-19%	u	45µM*	-37%	x
COc1ccc(/C=C2/C(=O)ON=C2C)cc1Br	u	14%	-29%	u	-17%	x
O=[N+]([O-])c1ccc(/C([O-])=C(/C(=S)Nc2ccccc2F)[n+]2ccccc2)cc1	50µM*	-6%[57 µM]	-26%	-16%	-35%	-5%
O=c1[nH]n(-c2ccccc2)c(=O)c2ccccc12	3%	4%	-19%	-3%	12%	12%
NNC(=S)NCCc1ccccc1	12%[12.7 µM]	2%	u	8%	u	-2%
OC(COc1ccccc1F)CN1CCC(Cc2ccccc2)CC1 (stereo unspecified)	x	27%	-15%	-2%	-1%	0%
CCC(C)NC(=O)C1CCN(S(=O)(=O)c2ccc3c(ccn3CC)c2)CC1 (stereo unspecified)	0%[59 µM]	27%[57 µM]	4%	x	-2%	x
Cc1ccc(S(=O)(=O)c2nnn(CC(=O)Nc3ccccc3C)c2N)cc1	-30%[59 µM]	17%	-21%	x	-7%	x

Screening results as filed in PubChem BioAssay.
